For assay [1], the target named is Rap guanine nucleotide exchange factor 3 (Homo sapiens) (UniProt O95398). Nature of the assay: Confirmatory qHTS for agonist of cAMP-regulated guanine nucleotide exchange factor 3 (EPAC1) (AID 1645881).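 Further: EPAC1 catalysed release of BODIPY-GDP from Rap1B seen as fluorescence loss; 100% = effect of cAMP agonist control; nearly all actives have a fitted effect of over 75% in size.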
Assay [2] addresses Rap guanine nucleotide exchange factor 4 (Homo sapiens) (UniProt Q8WZA2). Nature of the assay: Confirmatory qHTS for agonist of cAMP-regulated guanine nucleotide exchange factor 4 (EPAC2) (AID 1645884).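 Further: nucleotide exchange releases bodipy-GDP from Rap1 and this lowers its fluorescence; on the % scale 0 is the no-effect control and ±100 the full control effect; nearly all actives have a fitted effect of over 65% in size.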
Assay [3] shares this target. Nature of the assay: Confirmatory qHTS for antagonist of cAMP-regulated guanine nucleotide exchange factor 4 (EPAC2) (AID 1645885). Further: nearly all actives have a fitted effect of over 25% in size. On activity change, negative = inhibition: on the % scale 0 is the no-effect control and ±100 the full control effect.
Assay [4] has as its target Rap guanine nucleotide exchange factor 3 (Homo sapiens) (UniProt O95398). Nature of the assay: Counterscreen qHTS for antagonist of cAMP-regulated guanine nucleotide exchange factor 3 (EPAC1) (AID 1645888).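 Further: fluorescence loss as bound BODIPY-GDP is released from Rap1B; % of control where 0% means no effect.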 A digest of the protocol: (§1)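 Rap1B–BODIPY-GDP (250 nM) with 50 uM GDP; compounds pin-transferred to 9.74 nM–152 uM final (activator) or from 7.32 nM upwards (inhibitor). Fluorescence Ex/Em 480/540 nm read at 5 and 30 min, then after adding cAMP or buffer, at room temperature.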

Assay [5] shares this target. Kind of assay: Counterscreen qHTS for agonist of cAMP-regulated guanine nucleotide exchange factor 3 (EPAC1) (AID 1645889). Further: nearly all actives have a fitted effect of over 40% in size. Further: potency means the concentration at half of the fitted maximal effect. On activation: % of control where 0% means no effect. The procedure, abridged:
as §1

Assay [6] can be described thus: qHTS for Inhibitors of the vitamin D receptor (VDR): Hit Validation using a Texas Red Assay (AID 602201). Further: potency means the concentration at half of the fitted maximal effect. The procedure, abridged:
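Fluorescence polarization with 1.5 uM VDR-LBD, LG19078 and 7 nM Texas Red (final). After 2 hours at ambient temperature, read at Ex 595 nm/Em 615 nm.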

In assay [7] the target is Tyrosyl-DNA phosphodiesterase 1 (Homo sapiens) (UniProt Q9NUW8). Nature of the assay: Confirmation Assay for Inhibitors of Tyrosyl-DNA Phosphodiesterase (TDP1) (AID 489007). Further: potency means the concentration at half of the fitted maximal effect; nearly all actives have a fitted effect of over 40% in size. The following applies: recombinant human TDP1 enzymatic activity, dose-response. A digest of the protocol:
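Recombinant E. coli-expressed Tdp1 (1 nM final) was preincubated with compounds 15 min at room temperature, then reacted 5 min with 15 nM 5'-biotin/3'-phosphotyrosine-FITC DNA substrate; cleavage read as loss of AlphaScreen signal (10 ug/ml beads, 10 min).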

Assay [8] deals with Lethal(3)malignant brain tumor-like protein 1 (Homo sapiens) (UniProt Q9Y468). Kind of assay: qHTS Assay for the Inhibitors of L3MBTL1: Hit Validation (AID 540279). Further: potency means the concentration at half of the fitted maximal effect; nearly all actives have a fitted effect of over 70% in size. The following applies: L3MBTL1 methyl-lysine binding inhibition, biochemical qHTS. The procedure, abridged:
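L3MBTL1 (50 nM final) preformed 30 min with biotinylated H3(1-15)K9me1 peptide (75 nM), then compound 30 min at room temperature. Streptavidin donor and nickel chelate acceptor AlphaScreen beads (10 ug/mL each final) added for 30 min before read.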

A short description of assay [9]: qHTS Assay for the Inhibitors of L3MBTL1: Hit Validationin AlphaScreen Counterscreen (AID 602224). Further: 0% is about no effect. A digest of the protocol: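 Primary-screen actives were tested against a bead-bridging control: 1 nM biotinylated His6 joined streptavidin donor and nickel acceptor beads (10 ug/mL each). Incubations were 15 min with compound, then 30 min with beads, both at room temperature.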

Assay [10] in a line: qHTS for Inhibitors of Plasmodium falciparum (GB4) proliferation (AID 504315).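 Further: 0% = DMSO vehicle and -100% = 0.29 µM artemisinin control; nearly all actives have a fitted effect of over 50% in size.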 A digest of the protocol: (§2)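 Erythrocytes infected with P. falciparum line (0.3% parasitemia, 2.5% hematocrit final) incubated with compounds 72 h at 37 °C, 5% CO2; SYBR Green lysis buffer added, fluorescence read next day. Normalized to 0.29 uM artemisinin and DMSO.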
A short description of assay [11]: qHTS for Inhibitors of Plasmodium falciparum (CP250) proliferation (AID 504320).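 Further: plate controls were DMSO vehicle for no effect and 0.29 µM artemisinin control for full effect.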 The procedure, abridged: as §2
Assay [12] addresses Tumor susceptibility gene 101 protein (Homo sapiens) (UniProt Q99816). Kind of assay: qHTS Assay for Iinhibitors of HIV-1 Budding by Blocking the Interaction of PTAP/TSG101: Hit Validation (AID 651600). Further: potency means the concentration at half of the fitted maximal effect; nearly all actives have a fitted effect of over 70% in size. The procedure, abridged:
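Fluorescence polarization binding assay: Tsg101 binding domain (10 uM final) pre-dispensed with compounds, then FITC-labeled PTAP-motif peptide (50 nM final) added; 20 min at r.t. in HEPES pH 7.5 buffer with NaCl, Tween 20, EDTA, TCEP.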

Assay [13] has as its target Glucocorticoid receptor (Homo sapiens) (UniProt P04150). Kind of assay: GR-GFP Redistribution (AID 450;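 active means compounds whose dose series gives a full or clear partial fitted curve of increased nuclear translocation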; further: potency means the concentration at half of the fitted maximal effect). The following applies: U2OS GR-GFP nuclear translocation, laser cytometry, 2 h.

SMILES strings stand for the structures. Unmarked numbers belong to inactive results. Inconclusive results are not listed. The list shows a part of the results. Activity calls are given as the source filed them. Unless noted, the call rests on the fitted dose curve; in most records, active means well fitted curve in the direction sought with a large enough effect; inconclusive means small, poorly fitted or top-dose-only effect, or another doubt; inactive means no such curve, though single readings can be large; an effect the other way counts as inactive or inconclusive.

Rap guanine nucleotide exchange factor 4 (Homo sapiens), sequence (Q8WZA2 whole entry, looked up): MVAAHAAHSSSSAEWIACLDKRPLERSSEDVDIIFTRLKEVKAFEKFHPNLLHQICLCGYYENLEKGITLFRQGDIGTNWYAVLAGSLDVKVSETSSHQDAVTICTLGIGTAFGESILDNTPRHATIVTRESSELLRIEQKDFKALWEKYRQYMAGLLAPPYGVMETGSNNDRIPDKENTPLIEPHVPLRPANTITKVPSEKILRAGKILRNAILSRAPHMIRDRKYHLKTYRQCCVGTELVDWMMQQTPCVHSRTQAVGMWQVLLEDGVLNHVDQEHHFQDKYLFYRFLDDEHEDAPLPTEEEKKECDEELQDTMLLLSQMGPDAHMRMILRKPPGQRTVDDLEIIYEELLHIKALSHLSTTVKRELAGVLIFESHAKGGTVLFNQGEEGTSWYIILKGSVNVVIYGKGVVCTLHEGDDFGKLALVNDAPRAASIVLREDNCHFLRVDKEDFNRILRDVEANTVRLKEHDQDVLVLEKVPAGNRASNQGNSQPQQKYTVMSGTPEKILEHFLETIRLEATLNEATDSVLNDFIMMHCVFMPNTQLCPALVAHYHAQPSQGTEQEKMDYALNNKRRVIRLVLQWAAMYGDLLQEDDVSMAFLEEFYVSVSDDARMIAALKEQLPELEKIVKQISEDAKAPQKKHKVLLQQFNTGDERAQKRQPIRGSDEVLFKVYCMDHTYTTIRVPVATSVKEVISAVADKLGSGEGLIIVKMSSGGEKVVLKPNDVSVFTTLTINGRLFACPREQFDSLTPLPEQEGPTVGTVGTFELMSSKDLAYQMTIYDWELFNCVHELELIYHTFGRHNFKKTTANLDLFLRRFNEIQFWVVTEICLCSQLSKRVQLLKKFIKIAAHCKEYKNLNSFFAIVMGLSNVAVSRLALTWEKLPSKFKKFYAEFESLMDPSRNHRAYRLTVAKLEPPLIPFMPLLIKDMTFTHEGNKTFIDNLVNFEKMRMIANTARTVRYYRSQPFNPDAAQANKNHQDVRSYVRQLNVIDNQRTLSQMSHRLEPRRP
Rap guanine nucleotide exchange factor 3 (Homo sapiens), sequence (O95398 whole entry, looked up): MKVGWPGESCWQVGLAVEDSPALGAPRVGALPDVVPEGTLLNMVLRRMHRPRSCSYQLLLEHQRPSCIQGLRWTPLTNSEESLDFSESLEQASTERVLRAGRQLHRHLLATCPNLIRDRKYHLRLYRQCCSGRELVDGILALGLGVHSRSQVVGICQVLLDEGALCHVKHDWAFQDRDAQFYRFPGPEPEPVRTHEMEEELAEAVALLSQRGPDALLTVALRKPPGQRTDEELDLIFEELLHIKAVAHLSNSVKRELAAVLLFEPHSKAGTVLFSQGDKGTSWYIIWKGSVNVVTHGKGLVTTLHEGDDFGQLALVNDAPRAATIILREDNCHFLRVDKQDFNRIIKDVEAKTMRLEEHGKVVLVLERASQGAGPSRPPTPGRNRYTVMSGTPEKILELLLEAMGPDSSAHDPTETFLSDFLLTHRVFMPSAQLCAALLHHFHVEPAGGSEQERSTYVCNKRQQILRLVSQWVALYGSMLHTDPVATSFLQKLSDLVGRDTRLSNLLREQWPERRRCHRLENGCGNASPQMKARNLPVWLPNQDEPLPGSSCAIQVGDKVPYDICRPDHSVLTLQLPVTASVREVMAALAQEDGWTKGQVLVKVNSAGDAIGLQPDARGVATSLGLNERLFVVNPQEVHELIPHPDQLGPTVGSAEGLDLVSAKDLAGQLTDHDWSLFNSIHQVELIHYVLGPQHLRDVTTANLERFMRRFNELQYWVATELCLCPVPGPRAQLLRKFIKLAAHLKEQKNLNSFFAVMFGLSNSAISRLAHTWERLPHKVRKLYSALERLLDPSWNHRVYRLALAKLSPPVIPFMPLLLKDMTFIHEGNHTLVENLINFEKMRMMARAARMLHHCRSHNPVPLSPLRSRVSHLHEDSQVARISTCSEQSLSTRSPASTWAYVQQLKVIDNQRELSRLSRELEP
Tyrosyl-DNA phosphodiesterase 1 (Homo sapiens), sequence (Q9NUW8 whole entry, looked up): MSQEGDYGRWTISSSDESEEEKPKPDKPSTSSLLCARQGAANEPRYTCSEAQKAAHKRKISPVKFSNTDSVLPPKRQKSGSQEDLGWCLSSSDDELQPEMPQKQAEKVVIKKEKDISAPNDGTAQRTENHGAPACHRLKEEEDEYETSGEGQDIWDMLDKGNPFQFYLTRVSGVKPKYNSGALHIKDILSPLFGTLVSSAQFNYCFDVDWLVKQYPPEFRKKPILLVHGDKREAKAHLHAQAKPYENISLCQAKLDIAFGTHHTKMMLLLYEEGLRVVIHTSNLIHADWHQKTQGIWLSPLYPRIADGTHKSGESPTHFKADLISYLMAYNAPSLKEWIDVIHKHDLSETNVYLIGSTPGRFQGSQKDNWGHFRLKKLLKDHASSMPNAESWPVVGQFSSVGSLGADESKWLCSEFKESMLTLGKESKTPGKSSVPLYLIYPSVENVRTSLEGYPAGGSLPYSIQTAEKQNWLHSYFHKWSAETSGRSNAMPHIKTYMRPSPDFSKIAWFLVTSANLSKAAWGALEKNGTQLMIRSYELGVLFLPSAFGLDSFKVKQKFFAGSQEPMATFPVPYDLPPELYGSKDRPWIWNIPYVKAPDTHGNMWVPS
Glucocorticoid receptor (Homo sapiens), sequence (P04150 whole entry, looked up): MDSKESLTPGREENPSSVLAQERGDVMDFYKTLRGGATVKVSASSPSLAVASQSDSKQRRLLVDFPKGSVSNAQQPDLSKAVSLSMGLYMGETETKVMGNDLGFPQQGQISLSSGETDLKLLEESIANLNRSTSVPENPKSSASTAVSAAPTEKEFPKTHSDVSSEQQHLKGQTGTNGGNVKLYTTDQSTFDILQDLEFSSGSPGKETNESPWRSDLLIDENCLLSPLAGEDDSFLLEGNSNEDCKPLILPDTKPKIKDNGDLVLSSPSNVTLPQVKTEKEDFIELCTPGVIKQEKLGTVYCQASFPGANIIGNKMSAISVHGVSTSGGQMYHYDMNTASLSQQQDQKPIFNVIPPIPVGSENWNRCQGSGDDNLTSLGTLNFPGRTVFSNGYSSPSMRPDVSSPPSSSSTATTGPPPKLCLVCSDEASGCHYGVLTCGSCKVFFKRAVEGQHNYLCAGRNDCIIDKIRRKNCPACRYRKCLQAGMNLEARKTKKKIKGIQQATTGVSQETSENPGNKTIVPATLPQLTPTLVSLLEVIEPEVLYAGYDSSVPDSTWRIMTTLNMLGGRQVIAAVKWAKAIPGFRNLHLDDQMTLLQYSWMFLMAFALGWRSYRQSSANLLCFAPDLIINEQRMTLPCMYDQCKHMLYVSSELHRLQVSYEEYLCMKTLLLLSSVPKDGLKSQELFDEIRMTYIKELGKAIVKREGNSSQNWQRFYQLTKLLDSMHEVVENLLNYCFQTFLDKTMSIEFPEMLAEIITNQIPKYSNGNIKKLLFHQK
Tumor susceptibility gene 101 protein (Homo sapiens), sequence (Q99816 whole entry, looked up, the tested form may be a part): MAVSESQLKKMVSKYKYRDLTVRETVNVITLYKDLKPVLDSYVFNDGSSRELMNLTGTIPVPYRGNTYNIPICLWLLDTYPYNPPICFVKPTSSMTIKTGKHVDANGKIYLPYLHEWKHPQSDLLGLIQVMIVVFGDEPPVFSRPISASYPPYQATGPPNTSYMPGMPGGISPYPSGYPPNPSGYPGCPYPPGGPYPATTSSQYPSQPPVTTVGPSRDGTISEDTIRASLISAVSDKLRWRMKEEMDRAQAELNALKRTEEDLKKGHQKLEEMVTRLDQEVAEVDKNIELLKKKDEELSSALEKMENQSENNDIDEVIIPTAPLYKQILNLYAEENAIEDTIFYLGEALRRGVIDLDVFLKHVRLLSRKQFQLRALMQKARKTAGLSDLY
Lethal(3)malignant brain tumor-like protein 1 (Homo sapiens), sequence (Q9Y468 whole entry, looked up): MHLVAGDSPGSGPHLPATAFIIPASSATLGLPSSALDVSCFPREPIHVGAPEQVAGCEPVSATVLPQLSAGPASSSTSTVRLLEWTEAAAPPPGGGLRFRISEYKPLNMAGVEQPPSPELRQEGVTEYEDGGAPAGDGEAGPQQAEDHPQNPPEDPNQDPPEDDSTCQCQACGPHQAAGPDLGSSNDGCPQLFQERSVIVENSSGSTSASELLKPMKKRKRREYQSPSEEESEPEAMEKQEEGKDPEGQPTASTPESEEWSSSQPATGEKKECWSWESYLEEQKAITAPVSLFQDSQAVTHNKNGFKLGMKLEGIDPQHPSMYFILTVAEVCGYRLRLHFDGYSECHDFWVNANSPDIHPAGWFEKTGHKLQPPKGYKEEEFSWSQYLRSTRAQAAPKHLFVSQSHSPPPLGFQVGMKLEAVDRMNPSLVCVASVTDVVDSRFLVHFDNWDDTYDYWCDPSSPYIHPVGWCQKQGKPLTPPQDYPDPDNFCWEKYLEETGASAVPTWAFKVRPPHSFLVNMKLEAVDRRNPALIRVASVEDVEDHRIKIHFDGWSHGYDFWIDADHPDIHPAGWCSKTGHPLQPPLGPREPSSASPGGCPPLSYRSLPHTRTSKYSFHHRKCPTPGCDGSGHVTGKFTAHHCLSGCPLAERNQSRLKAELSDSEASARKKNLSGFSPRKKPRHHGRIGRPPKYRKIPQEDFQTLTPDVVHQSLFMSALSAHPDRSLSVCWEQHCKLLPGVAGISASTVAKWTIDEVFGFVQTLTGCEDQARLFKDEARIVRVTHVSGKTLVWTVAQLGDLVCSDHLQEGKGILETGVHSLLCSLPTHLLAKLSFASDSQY

Regarding `CCC(Oc1ccccc1)C(=O)Nc1ccccc1N1CCCC1` (stereo unspecified), the Potency entry in [1], in assay [2], in [3], in [4] and in assay [5] was “inactive” throughout.
For the compound `COc1ccc(S(=O)(=O)Nc2cc(SCC(=O)O)c(O)c3ccccc23)cc1`, the Potency in [6] is 3.55 µM (active); in [5], 56.2 µM (active). Besides, the Potency result in [1], in assay [2], in assay [3] and in assay [4] was “inactive” each time.
Consider `O=C(NNC(=O)c1cc2cc(Br)ccc2oc1=O)c1ccc(O)cc1O`, for which the Potency in [7] was 56.2 µM (active). Besides, the Potency entry in assay [1], in assay [2], in assay [3] and in assay [4] was “inactive” in each case.
Turning to `Cc1ccc(Cn2c(C)nc3c(c2=O)c2nc4ccccc4nc2n3Cc2ccco2)cc1`, the Potency in assay [8] was 23.8 µM (active). Moreover, the call in [9] was inactive. Also, the Potency entry in assay [1], in assay [2], in assay [3], in assay [4] and in assay [5] was “inactive” throughout.
`CC1(OC(=O)C2CCCC2)C(=O)C=C2C=C(c3ccsc3)N(Cc3ccco3)C=C2C1=O` (stereo unspecified): the compound was classed as inactive in [10] and in assay [11]. Besides, the Potency result in [1], in [2], in [3] and in assay [4] was “inactive” throughout.
Regarding `Cc1c2cc(O)c(=O)cc-2oc2cc(O)c(O)cc12`, the Potency in assay [12] was 1.83 µM (active). Moreover, the Potency entry in assay [1] and in [3] was “inactive” each time. Further, the activation in [2] was -3.29% [at 17.1 µM, percent relative to cAMP agonist control]; in assay [5], 0.526% [at 30.8 µM]. Also, the activity change, negative = inhibition in [4] is -2.73% [at 30.8 µM].
Take `COc1ccc(C(CC(=O)N2CCCC2)c2c(OC)cc(OC)c3c(-c4ccccc4)cc(=O)oc23)cc1` (stereo unspecified): in [7], the Potency is 2.24 µM (active). For the same compound, the Potency entry in assay [1], in [2], in [3] and in assay [4] was “inactive” throughout.
In the case of `CC1(C)Cc2c(C#N)c(N3CCN(C(=O)c4ccco4)CC3)nc(-c3ccco3)c2CS1`, in assay [13], the Potency is above 20.6 µM. In addition, the Potency entry in assay [1], in [2], in assay [3], in assay [4] and in assay [5] was “inactive” each time.
On to `CC(C)(C)c1ccc(C(=O)N/C(=C\c2cccc([N+](=O)[O-])c2)C(=O)Nc2cccc(C(=O)O)c2)cc1`, for which the Potency entry in [1] and in assay [3] was “inactive” in each case. The activation in assay [2] was 8.06% [at 17.1 µM, percent relative to cAMP agonist control]; in assay [5], 22.2% [at 30.8 µM]. The activity change, negative = inhibition in [4] was -17.2% [at 30.8 µM].

Source of the values: PubChem BioAssay (NCATS).
